From PubChem BioAssay (EPA / NIEHS) come the findings set out here.

Structures are written as SMILES. Calls of active or inactive are those of the source. The calls were made as follows: active = hit-call score of the fitted dose curve at least 0.9, where 1 is the maximum; inactive = score below 0.9.

A short description of assay [1]: ATG_PBREM_CIS: Attagene CIS-FACTORIAL HepG2 Assay for human Phenobarbital-responsive Enhancer Module (PBREM) (AID 2282955). The following applies: HepG2 PBREM cis-reporter, Attagene multiplexed transcription; actives raise or lower the signal. Put shortly: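 HepG2, transient MRTU transfection, 24 h dosing; RNA → oligo(dT) RT → PCR → 6-FAM extension → HpaI → CE. Bidirectional fit vs DMSO.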

The target in assay [2] is Paired box protein Pax-6 (Homo sapiens) (UniProt P26367). The assay can be described thus: ATG_Pax6_CIS: Attagene CIS-FACTORIAL HepG2 Assay for human Paired Box 6 (PAX6) (AID 2282956). Particulars: HepG2 CIS-FACTORIAL PAX6 reporter transcription, RNA readout; actives raise or lower the signal. An outline of the steps:
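HepG2 cells transiently transfected with multiplexed cis-promoter reporter units (endogenous TF activity) were dosed for 24 h. Reporter mRNA was quantified by RT-PCR, 6-FAM labeling, HpaI digestion and capillary electrophoresis; bidirectional fitting versus DMSO baseline.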

Assay [3] can be described thus: ATG_PXRE_CIS: Attagene CIS-FACTORIAL HepG2 Assay for human Pregnane X Receptor Element (PXRE) (AID 2282957). The following applies: HepG2 Attagene CIS-FACTORIAL PXRE reporter, mRNA; actives raise or lower the signal. Put shortly:
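Multiplexed cis-reporter assay in transiently transfected human HepG2 cells; 24 h chemical exposure. Reporter transcripts quantified by RT-PCR with fluorescent labeling and capillary electrophoresis.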

Assay [4] can be described thus: ATG_PPRE_CIS: Attagene CIS-FACTORIAL HepG2 Assay for human Peroxisome Proliferator-activated Response Element (PPRE) (AID 2282958). Particulars: HepG2 PPRE cis-element reporter, Attagene transcription factor profiling; actives raise or lower the signal. An outline of the steps: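 Transcript-level reporter induction in transfected HepG2 cells after 24 h chemical exposure, quantified by fluorescence from RT-PCR products separated by capillary electrophoresis.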

Assay [5] can be described thus: ATG_RORE_CIS: Attagene CIS-FACTORIAL HepG2 Assay for human RAR-related Orphan Receptor Element (RORE) (AID 2282959). Particulars: HepG2 Attagene cis-factorial RORE reporter, mRNA; actives raise or lower the signal. Put shortly: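 Multiplexed reporter assay measuring mRNA induction from a cis promoter element in transiently transfected HepG2 cells after 24 h treatment. Detection via RT-PCR and capillary electrophoresis fluorescence; DMSO serves as baseline.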

Assay [6] is described as follows: ATG_Sox_CIS: Attagene CIS-FACTORIAL HepG2 Assay for human SRY-box transcription factor (SOX) (AID 2282960). The following applies: HepG2 Attagene cis-factorial SOX reporter, mRNA; actives raise or lower the signal. An outline of the steps: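 Cells were transfected with reporter constructs under cis-regulatory promoters, then exposed to chemicals for 24 h. Reporter transcripts were quantified by fluorescence after RT-PCR and capillary electrophoresis; activity was fitted in both directions against DMSO.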

Assay [7] deals with Transcription factor Sp1 (Homo sapiens) (UniProt P08047). The assay can be described thus: ATG_Sp1_CIS: Attagene CIS-FACTORIAL HepG2 Assay for human Specificity Protein 1 (Sp1) (AID 2282961). Particulars: HepG2 Sp1 cis-reporter transcription, actives raise or lower the signal. An outline of the steps:
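Measures mRNA induction of an Sp1-linked reporter in HepG2 cells 24 h post-dosing. Multiplexed reporters read by RT-PCR and capillary electrophoresis; DMSO serves as negative control and baseline.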

The nature of assay [8]: ATG_SREBP_CIS: Attagene CIS-FACTORIAL HepG2 Assay for human Sterol Regulatory Element Binding (SREBP) (AID 2282962). The following applies: HepG2 Attagene cis-factorial SREBP reporter, mRNA; actives raise or lower the signal. An outline of the steps: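 HepG2 cells transiently transfected with multiplexed cis-element reporter units report endogenous transcription factor activity. After 24 h of chemical exposure, reporter mRNA was quantified by RT-PCR, 6-FAM labelling, HpaI digestion and capillary electrophoresis; bidirectional fits used DMSO as baseline.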

The target in assay [9] is Signal transducer and activator of transcription 3 (Homo sapiens) (UniProt P40763). Put plainly: ATG_STAT3_CIS: Attagene CIS-FACTORIAL HepG2 Assay for human Signal Transducer and Activator of Transcription 3 (STAT3) (AID 2282963). The following applies: HepG2, Attagene cis-factorial STAT3 reporter transcription; actives raise or lower the signal. Put shortly: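 HepG2 cells transiently transfected with multiple cis-element-driven reporter units report endogenous transcription factor activity. After 24 h compound exposure, reporter mRNA is measured by RT-PCR, 6-FAM labelling, HpaI digestion and capillary electrophoresis. Fitted bidirectionally versus DMSO.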
Chain of Signal transducer and activator of transcription 3 (Homo sapiens) (P40763 whole entry, looked up): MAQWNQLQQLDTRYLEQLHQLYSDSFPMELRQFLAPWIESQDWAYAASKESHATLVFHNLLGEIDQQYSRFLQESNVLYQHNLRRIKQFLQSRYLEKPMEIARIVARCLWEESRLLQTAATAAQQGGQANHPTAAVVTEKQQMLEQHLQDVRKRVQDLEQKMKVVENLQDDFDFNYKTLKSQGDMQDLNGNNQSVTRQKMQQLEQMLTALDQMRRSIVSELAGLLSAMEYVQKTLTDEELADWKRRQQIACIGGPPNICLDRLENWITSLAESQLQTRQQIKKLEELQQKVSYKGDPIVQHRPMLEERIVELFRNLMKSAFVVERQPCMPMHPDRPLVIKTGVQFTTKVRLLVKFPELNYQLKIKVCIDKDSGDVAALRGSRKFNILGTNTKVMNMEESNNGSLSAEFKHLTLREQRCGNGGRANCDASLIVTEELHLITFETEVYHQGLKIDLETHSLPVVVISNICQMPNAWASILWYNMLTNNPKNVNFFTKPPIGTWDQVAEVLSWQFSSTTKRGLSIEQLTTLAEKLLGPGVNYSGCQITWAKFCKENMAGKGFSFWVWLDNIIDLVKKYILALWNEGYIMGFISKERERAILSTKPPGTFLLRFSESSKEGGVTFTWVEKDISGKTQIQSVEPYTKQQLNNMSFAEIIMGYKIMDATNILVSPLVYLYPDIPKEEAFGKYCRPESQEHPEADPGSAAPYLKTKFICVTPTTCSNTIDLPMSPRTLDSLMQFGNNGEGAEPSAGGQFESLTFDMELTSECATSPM

Assay [10] can be described thus: ATG_TA_CIS: Attagene CIS-FACTORIAL HepG2 Assay for human TA Basal Promoter (AID 2282964). Particulars: HepG2 Attagene CIS-factorial TA basal promoter reporter; actives raise or lower the signal. Put shortly:
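HepG2 cells transiently transfected with multiplexed cis-promoter reporter units, dosed 24 h. Reporter mRNA measured by RT-PCR, 6-FAM labelling, HpaI digestion and capillary electrophoresis; bidirectional fit versus DMSO baseline, serving as background control.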

Chain of Transcription factor Sp1 (Homo sapiens) (P08047 whole entry, looked up): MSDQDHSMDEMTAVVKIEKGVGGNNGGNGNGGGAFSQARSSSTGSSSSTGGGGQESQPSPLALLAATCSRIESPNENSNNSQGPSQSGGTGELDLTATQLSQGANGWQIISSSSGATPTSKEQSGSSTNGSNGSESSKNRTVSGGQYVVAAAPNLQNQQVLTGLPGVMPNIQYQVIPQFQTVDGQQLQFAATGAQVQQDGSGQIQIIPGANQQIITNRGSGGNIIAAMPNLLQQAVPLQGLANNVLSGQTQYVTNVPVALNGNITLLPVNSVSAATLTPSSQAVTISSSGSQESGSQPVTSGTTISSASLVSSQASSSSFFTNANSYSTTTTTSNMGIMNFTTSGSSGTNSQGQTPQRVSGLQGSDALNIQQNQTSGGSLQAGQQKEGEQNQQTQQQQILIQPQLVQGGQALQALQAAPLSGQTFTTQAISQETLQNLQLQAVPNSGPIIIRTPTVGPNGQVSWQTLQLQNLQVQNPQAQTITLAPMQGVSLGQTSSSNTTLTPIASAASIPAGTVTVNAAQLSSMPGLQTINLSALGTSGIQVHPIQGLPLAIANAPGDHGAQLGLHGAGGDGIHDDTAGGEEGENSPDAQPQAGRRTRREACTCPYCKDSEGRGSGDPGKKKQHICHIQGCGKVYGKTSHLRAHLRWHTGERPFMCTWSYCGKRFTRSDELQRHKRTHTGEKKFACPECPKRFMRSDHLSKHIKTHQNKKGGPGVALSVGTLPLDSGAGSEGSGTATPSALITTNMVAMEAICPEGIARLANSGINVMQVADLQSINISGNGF
Chain of Paired box protein Pax-6 (Homo sapiens) (P26367 whole entry, looked up): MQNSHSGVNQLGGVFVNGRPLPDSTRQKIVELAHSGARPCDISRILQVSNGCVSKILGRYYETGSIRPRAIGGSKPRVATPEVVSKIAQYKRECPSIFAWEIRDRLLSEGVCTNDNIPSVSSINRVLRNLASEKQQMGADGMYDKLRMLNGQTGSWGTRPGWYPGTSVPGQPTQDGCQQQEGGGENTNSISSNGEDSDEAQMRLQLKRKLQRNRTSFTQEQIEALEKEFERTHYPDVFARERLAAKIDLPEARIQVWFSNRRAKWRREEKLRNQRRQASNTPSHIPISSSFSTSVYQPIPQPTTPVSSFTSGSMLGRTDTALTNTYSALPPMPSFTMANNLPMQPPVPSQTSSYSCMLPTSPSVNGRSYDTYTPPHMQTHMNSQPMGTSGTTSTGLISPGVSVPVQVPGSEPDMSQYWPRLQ

`CCCCCCCCCCCCCCCCC`: the outcome in assay [1], in assay [2], in assay [4], in assay [5], in [6] and in assay [7] was inactive. Further, the call in [8], in assay [9] and in [10] was inactive. In assay [3], the concentration at half-maximal activity (AC50) is 27.2 µM (active).
For `F[Si-2](F)(F)(F)(F)F`, the outcome in [1], in [2], in assay [3], in [4], in assay [5] and in [6] was inactive. Also, the result in assay [7], in assay [8], in [9] and in assay [10] was inactive.
With `CCCCCCCCCCCCC[N+](C)(C)Cc1ccccc1`, the result in [1], in assay [2], in [3], in assay [4], in [5] and in assay [6] was inactive. The result in [7], in assay [8], in assay [9] and in assay [10] was inactive.
Take `CC(C)(C)c1cc(Cc2cc(C(C)(C)C)c(O)c(C(C)(C)C)c2)cc(C(C)(C)C)c1O`: the result in [1], in assay [2], in assay [4], in assay [5], in assay [6] and in assay [7] was inactive. Besides, the molecule was classed as inactive in assay [8], in assay [9] and in [10]. Moreover, the half-maximal activity concentration (AC50) in [3] is 0.513 µM (active).
As for `CCCCOC(=O)[C@H](C)O`, the result in assay [1], in assay [2], in assay [3], in assay [4], in assay [5] and in [6] was inactive. For the same molecule, the result in assay [7], in assay [8], in assay [9] and in [10] was inactive.
Regarding `O=C1c2c(O)ccc(Nc3ccc(CCO)cc3)c2C(=O)c2c([N+](=O)[O-])ccc(O)c21`, the AC50 in assay [1] is 38.6 µM (active); in [3], 6.06 µM (active); in assay [4] it was 24.1 µM (active); in assay [5], 4.01 µM (active). Besides, the outcome in assay [2], in assay [6], in [7], in assay [8], in [9] and in assay [10] was inactive.
For the molecule `CC1=CCC(=O)O1`, the result in assay [1], in [2], in [4], in assay [5], in assay [6] and in [7] was inactive. The molecule was called inactive in assay [8], in assay [9] and in [10]. For the same molecule, in assay [3], the half-maximal activity concentration (AC50) is 26.7 µM (active).
As for `CCN(CC)c1ccc(C=O)c(O)c1`, the outcome in assay [1], in assay [2], in [3], in [4], in [6] and in [7] was inactive. In addition, the result in assay [8], in [9] and in [10] was inactive. Besides, in assay [5], the AC50 was 38.1 µM (active).
Turning to `CCCCCCCCCc1ccc(OCCO)cc1`, the outcome in assay [1], in assay [4], in assay [5], in assay [6] and in [10] was inactive. Besides, the half-maximal activity concentration (AC50) is 24.3 µM (active) in [2]; 0.64 µM (active) in assay [3]; 13.3 µM (active) in assay [7]; 3.56 µM (active) in [8]; 19.5 µM (active) in assay [9].
For the molecule `COCCOCCC[Si](C)(O[Si](C)(C)C)O[Si](C)(C)C`, the AC50 in [1] is 8.38 µM (active); in assay [3] it was 0.752 µM (active); in [6], 8.52 µM (active); in assay [7], 9.13 µM (active); in [8] it was 6.62 µM (active). The molecule was called inactive in assay [2], in [4], in assay [5], in [9] and in assay [10].
For `CN1CN(C)CN(C)C1`, the result in assay [1], in assay [2], in assay [4], in assay [5], in assay [6] and in [7] was inactive. Also, the result in assay [8], in [9] and in assay [10] was inactive. For the same molecule, in assay [3], the AC50 is 49.5 µM (active).
Take `CCOC(C=C(C)CCC=C(C)C)OCC`: the result in assay [1], in [2], in assay [4], in [6], in assay [7] and in assay [8] was inactive. Further, the call in [9] and in assay [10] was inactive. Besides, the AC50 in assay [3] was 31.2 µM (active); in [5], 38.3 µM (active).
As to `O=C(O)C(F)(F)OC(F)(F)C(F)(F)OC(F)(F)C(F)(F)OC(F)(F)F`, the outcome in [1], in [2], in assay [3], in assay [5], in assay [6] and in [7] was inactive. Further, the result in assay [8], in [9] and in assay [10] was inactive. Moreover, in [4], the AC50 is 36.4 µM (active).
With `CN(C(=O)C(F)(F)C(F)(F)C(F)(F)F)[Si](C)(C)C`, the result in assay [1], in [2], in assay [3], in assay [4], in assay [5] and in assay [6] was inactive. In addition, the outcome in [7], in assay [8], in assay [9] and in assay [10] was inactive.
Turning to `O=S(=O)(O)CCC(F)(F)C(F)(F)C(F)(F)C(F)(F)C(F)(F)C(F)(F)C(F)(F)C(F)(F)F`, the outcome in [1], in [2], in assay [3], in assay [4], in assay [5] and in [6] was inactive. The result in assay [7], in [8] and in assay [10] was inactive.
As for `OCC1CCCO1` (configuration not stated), the outcome in [1], in [2], in assay [3], in assay [4], in assay [5] and in assay [6] was inactive. The call in assay [8], in assay [9] and in assay [10] was inactive.
As to `FC(F)(F)C(F)(F)C(F)(F)C(F)(F)C(F)(F)C(F)(F)CC[Si](Cl)(Cl)Cl`, the result in assay [1], in assay [2], in [3], in assay [4], in assay [5] and in assay [6] was inactive. For the same molecule, the molecule was called inactive in assay [8], in assay [9] and in assay [10].
`O=S(=O)(O)c1ccc(Cl)cc1`: the outcome in [1], in assay [2], in assay [3], in [4], in assay [5] and in [6] was inactive. The molecule was classed as inactive in assay [7], in assay [8] and in [10].
Turning to `O=C(O)CCC(F)(F)C(F)(F)C(F)(F)F`, the outcome in assay [1], in assay [2], in assay [3], in assay [4], in assay [5] and in assay [6] was inactive. Moreover, the molecule was called inactive in assay [7], in assay [8], in assay [9] and in assay [10].
In the case of `NC(=O)C(F)(F)C(F)(F)C(F)(F)C(F)(F)C(N)=O`, the result in assay [1], in [2], in assay [3], in assay [4], in assay [5] and in assay [6] was inactive. Moreover, the molecule was called inactive in [8], in [9] and in assay [10].
For `CCCC(=O)OCC(COC(=O)CCC)OC(=O)CCC`, the result in assay [1], in assay [2], in assay [4], in [5], in [6] and in assay [7] was inactive. The molecule was called inactive in [8] and in assay [10]. Also, in assay [3], the concentration at half-maximal activity (AC50) is 0.0935 µM (active).
Consider `OCCCCl`, for which the outcome in [1], in assay [2], in assay [3], in assay [4], in [5] and in assay [6] was inactive. The molecule was called inactive in assay [7], in assay [8] and in assay [10].
Regarding `C=C(C)C(=O)OCC(F)(F)C(F)(F)C(F)(F)C(F)F`, the result in [1], in assay [2], in [3], in [4], in assay [5] and in assay [6] was inactive. The molecule was classed as inactive in assay [7], in assay [8], in assay [9] and in assay [10].
With `OCCCC(F)(F)C(F)(F)C(F)(F)C(F)(F)C(F)(F)C(F)(F)C(F)(F)C(F)(F)F`, the outcome in assay [1], in assay [3], in [5], in [6], in assay [7] and in assay [8] was inactive. In addition, the result in [10] was inactive. The half-maximal activity concentration (AC50) in assay [2] is 29.9 µM (active); in [4], 20.9 µM (active).

In general, AC50 refers to the concentration at which the activity in the assay is half-maximal.
